Assay [1] can be described thus: NCI Yeast Anticancer Drug Screen. Data for the rad50 strain (AID 155).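 Note: 0% = growth of vehicle-only cultures of the same strain.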 The note with it: S. cerevisiae rad50 strain growth inhibition, active compounds read high. The procedure, abridged: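 Compounds were tested on a yeast strain with an engineered DNA damage repair alteration; the reported value is growth inhibition normalised to vehicle treatment.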
Assay [2] in a line: NCI Yeast Anticancer Drug Screen. Data for the mec2-1 strain (AID 157). The note with it: S. cerevisiae mec2-1 strain, active compounds read high. The procedure, abridged: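 Cells of the genetically defined mec2-1 yeast strain are incubated with test compound. Inhibition of growth is calculated against vehicle-treated controls.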
The nature of assay [3]: NCI Yeast Anticancer Drug Screen. Data for the sgs1 mgt1 strain (AID 161).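 Note: 0% = growth of cultures given vehicle only.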 The note with it: S. cerevisiae sgs1 mgt1 strain, active compounds read high. The procedure, abridged:
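Inhibition of yeast growth, normalised to vehicle-treated controls, is reported for a strain bearing genetic alterations in DNA damage repair.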

The nature of assay [4]: NCI Yeast Anticancer Drug Screen. Data for the cln2 rad14 strain (AID 165).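 Note: 0% = growth equal to vehicle treated cultures.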 Conditions: S. cerevisiae cln2 rad14 strain, active compounds read high. The procedure, abridged: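 The screen exposed genetically defined yeast (cln2 rad14) to test compounds and scored growth inhibition relative to vehicle-treated controls.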
Assay [5] in a line: NCI Yeast Anticancer Drug Screen. Data for the bub3 strain (AID 167). Conditions: S. cerevisiae bub3 mutant strain, active compounds read high. The procedure, abridged:
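Growth of a checkpoint-deficient yeast mutant is measured after compound exposure. Values represent inhibition relative to vehicle.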

Assay [6] is described as follows: NCI Yeast Anticancer Drug Screen. Data for the mlh1 rad18 strain (AID 175). The note with it: S. cerevisiae mlh1 rad18 strain growth inhibition, active compounds read high. The procedure, abridged: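 Compound-treated yeast growth, normalised to vehicle controls. Strain bears defined DNA repair mutations.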
Setting [7] is: at 5.0 µM (retest, dose inferred, filed as 0.5).
Setting [8] is: at 50.0 µM (retest, dose inferred, filed as 5.0).

This is part of a sample that, as a whole, favours compounds with a hit. Of some 79,000 tested, about 15% had one in any assay. Unmarked numbers belong to inactive results. Activity calls are given as the source filed them. Cut-off read from the data, not from the text of the source: active = growth inhibition above about 70%; inactive = the rest.

As for `Oc1ccc(C/C=C/c2ccccc2)cc1O`, the growth inhibition was 3% in assay [1] (setting [7]); 98% (active) in assay [1] (setting [8]); 56.8% in assay [1] (at 50.0 µM); 4% in assay [2] (setting [7]); 99% (active) in assay [2] (setting [8]); 99.1% (active) in assay [2] (at 50.0 µM). Also, the growth inhibition was 13% in assay [3] (setting [7]); 99% (active) in assay [3] (setting [8]); 47.8% in assay [3] (at 50.0 µM); -7% in assay [4] (setting [7]); 98% (active) in assay [4] (setting [8]); 98.8% (active) in assay [4] (at 50.0 µM). Moreover, the growth inhibition in assay [5] (setting [7]) is -1%; in assay [5] (setting [8]) it was 98% (active); in assay [5] (at 50.0 µM) it was 99.2% (active); in assay [6] (setting [7]), 9%; in assay [6] (setting [8]), 98% (active); in assay [6] (at 50.0 µM) it was 99.2% (active).

Turning to `CC1=C(C)C(=O)C(CNCc2ccccc2)=[C-]C1=O.[Co].[c-]1[c-][c-][cH-][c-]1`, the growth inhibition was 6% in assay [1] (setting [7]); -13% in assay [1] (setting [8]); 45.8% in assay [1] (at 50.0 µM); -3% in assay [2] (setting [7]); 26% in assay [2] (setting [8]); 35.6% in assay [2] (at 50.0 µM). Further, the growth inhibition in assay [3] (setting [7]) is 5%; in assay [3] (setting [8]) it was 19%; in assay [3] (at 50.0 µM) it was 44.8%; in assay [4] (setting [7]), 7%; in assay [4] (setting [8]), 10%; in assay [4] (at 50.0 µM), 51.1%. The growth inhibition in assay [5] (setting [7]) is 11%; in assay [5] (setting [8]), 15%; in assay [5] (at 50.0 µM), 19.1%; in assay [6] (setting [7]) it was 6%; in assay [6] (setting [8]) it was 3%; in assay [6] (at 50.0 µM), 32.3%.

As for `CCOC(=O)Nc1cc(NC(C)/C(=N/O)c2ccccc2)c([N+](=O)[O-])c(N)n1` (stereo not given), the growth inhibition in assay [1] (setting [7]) is -18%; in assay [1] (setting [8]), 97% (active); in assay [1] (at 50.0 µM), 42.6%; in assay [2] (setting [7]), -5%; in assay [2] (setting [8]) it was 47%; in assay [2] (at 50.0 µM) it was 59.5%. Also, the growth inhibition in assay [3] (setting [7]) is 1%; in assay [3] (setting [8]) it was 69%; in assay [3] (at 50.0 µM), 47.5%; in assay [4] (setting [7]) it was -21%; in assay [4] (setting [8]), 98% (active); in assay [4] (at 50.0 µM), 24.9%. In addition, the growth inhibition was -10% in assay [5] (setting [7]); 87% (active) in assay [5] (setting [8]); 62.1% in assay [5] (at 50.0 µM); -5% in assay [6] (setting [7]); 82% (active) in assay [6] (setting [8]); 44.2% in assay [6] (at 50.0 µM).

For `CCN(CC)CCNc1c(O)cc(C)c2sc3ccccc3c(=O)c12`, the growth inhibition in assay [1] (setting [7]) is 18%; in assay [1] (setting [8]), 95% (active); in assay [1] (at 50.0 µM), 98.5% (active); in assay [2] (setting [7]), 10%; in assay [2] (setting [8]) it was 94% (active); in assay [2] (at 50.0 µM), 99% (active). The growth inhibition in assay [3] (setting [7]) is 7%; in assay [3] (setting [8]), 98% (active); in assay [3] (at 50.0 µM), 98.8% (active); in assay [4] (setting [7]), 11%; in assay [4] (setting [8]) it was 84% (active); in assay [4] (at 50.0 µM) it was 96.8% (active). The growth inhibition is 3% in assay [5] (setting [7]); 84% (active) in assay [5] (setting [8]); 97.2% (active) in assay [5] (at 50.0 µM); 2% in assay [6] (setting [7]); 96% (active) in assay [6] (setting [8]); 98.3% (active) in assay [6] (at 50.0 µM).

As to `COC(=O)C1(Cc2ccc3c(c2)CCC3)Cc2ccccc2C1O` (stereo not given), the growth inhibition in assay [1] (setting [7]) is -3%; in assay [1] (setting [8]), 99% (active); in assay [1] (at 50.0 µM) it was 76.5% (active); in assay [2] (setting [7]), -40%; in assay [2] (setting [8]), 99% (active); in assay [2] (at 50.0 µM), 84.1% (active). The growth inhibition in assay [3] (setting [7]) is -44%; in assay [3] (setting [8]) it was 99% (active); in assay [3] (at 50.0 µM), 86.2% (active); in assay [4] (setting [7]), 1%; in assay [4] (setting [8]), 99% (active); in assay [4] (at 50.0 µM), 89.8% (active). The growth inhibition in assay [5] (setting [7]) was -14%; in assay [5] (setting [8]), 99% (active); in assay [5] (at 50.0 µM), 89.6% (active); in assay [6] (setting [7]), -21%; in assay [6] (setting [8]), 99% (active); in assay [6] (at 50.0 µM) it was 91% (active).

For `O=c1[nH]c2ccccc2c2oc3ccccc3c12`, the growth inhibition in assay [1] (setting [7]) was -14%; in assay [1] (setting [8]), 83% (active); in assay [1] (at 50.0 µM) it was 63.5%; in assay [2] (setting [7]), -10%; in assay [2] (setting [8]), 71% (active); in assay [2] (at 50.0 µM), 51.5%. Further, the growth inhibition in assay [3] (setting [7]) is -4%; in assay [3] (setting [8]) it was 69%; in assay [3] (at 50.0 µM), 64.5%; in assay [4] (setting [7]), 18%; in assay [4] (setting [8]) it was 32%; in assay [4] (at 50.0 µM), 25.4%. Further, the growth inhibition is -10% in assay [5] (setting [7]); 88% (active) in assay [5] (setting [8]); 46.5% in assay [5] (at 50.0 µM); -18% in assay [6] (setting [7]); 94% (active) in assay [6] (setting [8]); 68.3% in assay [6] (at 50.0 µM).

In the case of `CCOC(=O)/C(=N/NS(=O)(=O)c1c(C)cc(C)cc1C)c1ccco1`, the growth inhibition is -2% in assay [1] (setting [7]); 13% in assay [1] (setting [8]); 64.6% in assay [1] (at 50.0 µM); -2% in assay [2] (setting [7]); 25% in assay [2] (setting [8]); 45.5% in assay [2] (at 50.0 µM). For the same compound, the growth inhibition in assay [3] (setting [7]) was 2%; in assay [3] (setting [8]), 41%; in assay [3] (at 50.0 µM), 50.4%; in assay [4] (setting [7]) it was 0%; in assay [4] (setting [8]), -4%; in assay [4] (at 50.0 µM) it was 38.3%. Moreover, the growth inhibition was 1% in assay [5] (setting [7]); 29% in assay [5] (setting [8]); 79.8% (active) in assay [5] (at 50.0 µM); 4% in assay [6] (setting [7]); 34% in assay [6] (setting [8]); 80.7% (active) in assay [6] (at 50.0 µM).

`c1ccc(-c2cc(-c3cc(-c4ccccn4)[nH]n3)n[nH]2)nc1`: the growth inhibition in assay [1] (setting [7]) was 5%; in assay [1] (setting [8]), 4%; in assay [1] (at 50.0 µM), 17.2%; in assay [2] (setting [7]), 0%; in assay [2] (setting [8]) it was -11%; in assay [2] (at 50.0 µM), 0.75%. The growth inhibition in assay [3] (setting [7]) is 0%; in assay [3] (setting [8]), 18%; in assay [3] (at 50.0 µM) it was 23.5%; in assay [4] (setting [7]), -1%; in assay [4] (setting [8]), -16%; in assay [4] (at 50.0 µM) it was 9.05%. Also, the growth inhibition in assay [5] (setting [7]) is 4%; in assay [5] (setting [8]) it was 7%; in assay [5] (at 50.0 µM), 3.4%; in assay [6] (setting [7]), -5%; in assay [6] (setting [8]) it was 4%; in assay [6] (at 50.0 µM) it was 19.6%.

Turning to `CC1=CC(O)(c2nc3ccccc3s2)CC(C)(C)C1` (stereo not given), the growth inhibition in assay [1] (setting [7]) is 3%; in assay [1] (setting [8]), 60%; in assay [1] (at 50.0 µM), 69.7%; in assay [2] (setting [7]), 6%; in assay [2] (setting [8]), 61%; in assay [2] (at 50.0 µM), 56.1%. In addition, the growth inhibition is -1% in assay [3] (setting [7]); 61% in assay [3] (setting [8]); 64.2% in assay [3] (at 50.0 µM); -2% in assay [4] (setting [7]); 51% in assay [4] (setting [8]); 47.7% in assay [4] (at 50.0 µM). Besides, the growth inhibition in assay [5] (setting [7]) was 15%; in assay [5] (setting [8]) it was 31%; in assay [5] (at 50.0 µM) it was 41.4%; in assay [6] (setting [7]), -2%; in assay [6] (setting [8]) it was 69%; in assay [6] (at 50.0 µM), 66.4%.

`Clc1ccc2nc(CCSCCc3nc4ccc(Cl)cc4[nH]3)[nH]c2c1`: the growth inhibition was 5% in assay [1] (setting [7]); 97% (active) in assay [1] (setting [8]); 87.8% (active) in assay [1] (at 50.0 µM); 7% in assay [2] (setting [7]); 98% (active) in assay [2] (setting [8]); 98.7% (active) in assay [2] (at 50.0 µM). The growth inhibition was 7% in assay [3] (setting [7]); 97% (active) in assay [3] (setting [8]); 82% (active) in assay [3] (at 50.0 µM); -15% in assay [4] (setting [7]); 99% (active) in assay [4] (setting [8]); 59.9% in assay [4] (at 50.0 µM). Further, the growth inhibition was -10% in assay [5] (setting [7]); 98% (active) in assay [5] (setting [8]); 94.8% (active) in assay [5] (at 50.0 µM); 0% in assay [6] (setting [7]); 98% (active) in assay [6] (setting [8]); 97.9% (active) in assay [6] (at 50.0 µM).

Source of the values: PubChem BioAssay (NCI).
